PubChem BioAssay (NCI)
About 83,000 compounds went through this panel and 20% of them were active in at least one assay; those are over-represented in the sample as a whole.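 48-hour exposure, single concentration, 96-well plates; percent growth endpoint where 0 means no net growth. Active: below 10.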 A number with no mark means an inactive call. Calls of active or inactive are those of the source.

system: HL-60(TB) leukemia; assay: NCI-60 one-dose screen, 48 h (100 = growth as untreated, 0 = no growth, -100 = all killed); details: 10 µM unless noted

Structure (SMILES)	growth
O=[N+]([O-])c1cccc(C2CC(c3ccccc3)=Nc3ccccc3S2)c1 (stereo unspecified)	84.7%
FC(F)(F)c1ccc2c(Nc3cccc(C4CC(c5ccccc5)=NN4c4ccc(Cl)cc4)c3)ccnc2c1 (stereo unspecified)	36.5%
Cc1cccc(C)c1NC(=O)c1sc2nc3c(cc2c1N)C(=O)CCC3	104%
COc1ccc(-n2nc(C(=O)NCC(=O)O)nc2-c2ccccc2)cc1	96.3%
CC1=NNC(=O)C1C (stereo unspecified)	124%
O=C(Nc1cccc(Cl)c1)Nc1cccc(Cl)c1	43.9%
CCCCCCNC(=O)Nc1ncnc2c1ncn2-c1ccccc1	109%
CC(=O)Oc1ccc(OC(C)=O)c2ccccc12	-17.4% (active)
O=c1c2cccc3c(Nc4c(F)cccc4F)ccc(c32)c2nc3ccccc3n12	85.9%
COc1ccc(C2Nc3nc(OC)n(C)c(=O)c3N=C3c4ccccc4C(=O)C32)cc1 (stereo unspecified)	67.1%
O=[N+]([O-])c1cc2c(cc1Br)-c1ccccc1C2	104%
COc1cc(/C=N/Nc2ccc(Br)cc2)cc(OC)c1OC	33%
O=C(c1ccccc1)c1ccc(O)c2ncccc12	19.8%
COc1cc(NS(C)(=O)=O)ccc1Nc1c2ccc([N+](=O)[O-])cc2nc2c(C)cccc12	-26.6% (active)
COc1cccc2c(=O)c3c(sc12)c(NCCCN)nc1ccccc13	44.2%
COc1cccc(-c2nn(C)c3sc(C(=O)NCCN4CCN(c5ccccc5F)CC4)cc23)c1	8.08% (active)
